This is a sample that favours compounds with a hit; in the whole collection about 1.3% have one here.
LYPLA1 inh: LYPLA1 inhibitors, primary screen, counter-screen for PME1 inhibitor project, biochemical, fluorescence polarization, FP-Rh probe ABPP | recombinant LYPLA1 | inhibition, % at 5.9 µM | 0.16% of 320,000 active | AID 2174, 2009;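 active = inhibition above the mean of all tested compounds plus 3 SD, set per campaign, cut at about 14% in these data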;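 note: inhibitors block serine hydrolase probe labeling of LYPLA1 so polarization falls; 0% = enzyme with DMSO and 100% = wells lacking LYPLA1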
Target sequence (O75608 whole entry, looked up): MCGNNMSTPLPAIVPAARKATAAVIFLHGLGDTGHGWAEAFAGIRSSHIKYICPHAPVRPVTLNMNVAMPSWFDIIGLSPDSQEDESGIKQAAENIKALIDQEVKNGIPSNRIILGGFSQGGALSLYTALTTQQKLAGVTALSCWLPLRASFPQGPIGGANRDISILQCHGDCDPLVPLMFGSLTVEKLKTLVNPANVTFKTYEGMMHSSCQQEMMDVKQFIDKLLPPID
LYPLA2 inh: LYPLA2 inhibitors, primary screen, counter-screen for PME1 inhibitor project, biochemical, fluorescence polarization, FP-Rh probe ABPP; Acyl-protein thioesterase 2 (Homo sapiens), O95372; inhibition, % at 5.9 µM; 0.38% of 320,000 active; recombinant LYPLA2;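 active = inhibition above the screen-wide mean plus 3 SD, limit set per campaign, cut at about 26% in these data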;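 note: 0% = LYPLA2 with DMSO and 100% = wells lacking LYPLA2 enzyme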
Target sequence (O95372 whole entry, looked up): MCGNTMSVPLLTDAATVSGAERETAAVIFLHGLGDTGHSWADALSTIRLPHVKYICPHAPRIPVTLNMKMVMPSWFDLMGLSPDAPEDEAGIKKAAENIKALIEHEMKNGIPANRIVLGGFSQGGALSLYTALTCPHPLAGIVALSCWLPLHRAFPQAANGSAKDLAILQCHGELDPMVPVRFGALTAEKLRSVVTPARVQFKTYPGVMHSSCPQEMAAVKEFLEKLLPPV
PREPL inh: PREPL enzyme inhibitors, primary screen, biochemical, fluorescence polarization; recombinant PREPL, fluorescence polarization activity-based probe; inhibition, % at 5.96 µM; 0.68% of 320,000 active; in the data active = inhibition above about 43%;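 note: 0% = enzyme with DMSO and 100% = wells lacking enzyme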
EBNA-1 inhibitor: EBNA-1 DNA-binding inhibitors, primary screen, biochemical, fluorescence polarization; inhibition, % at 14.8 µM; 0.34% of 300,000 active; AID 1950, 2009; in the data active = inhibition above about 28%
ZTA counter: ZTA (EBV) inhibition in EBNA-1 counter-screen. P03206. inhibition, % at 11 µM. AID 2234. ZTA-DNA binding, fluorescence polarization. 0.15% of 320,000 active; in the data active = inhibition above about 33%
Numbers without * were called inactive; . = no result given; + = active, no number.

SMILES	LYPLA1 inh	LYPLA2 inh	PREPL inh	EBNA-1 inhibitor	ZTA counter
CCOc1ccccc1N1CCN(C(=O)CCCN2C(=O)c3cccc4cccc(c34)C2=O)CC1	-0.8	7.4	17.7	-4.2	-3.8
CC(C)C(C(=O)O)N1C(=O)/C(=C/C=C/c2ccco2)SC1=S (stereo not drawn)	-7.6	-1.6	34.6	41.5*	99.3*
COc1ccc(CCNC(=S)N2CCN(S(=O)(=O)c3cccc(F)c3)CC2)cc1	2.3	4.5	-0.5	6.1	-8.6
COc1ccccc1/C=C(/CC(=O)NCc1ccc2c(c1)OCO2)c1nc2ccccc2s1	-6.0	-7.9	7.0	36.4*	-1.3
COc1ccc(NC(=O)COC(=O)C2CC3C=CC2C3)cc1 (stereo not drawn)	3.9	7.0	4.0	-4.6	-2.5
CCOc1cccc(=O)c2c(C)n(-c3ccc(C(=O)O)cc3)c(C)c12	7.9	0.7	0.4	6.5	40.9*
CC(C)c1[nH]nc2c1C(c1ccc(OC(=O)c3ccco3)cc1)C(C#N)=C(N)O2 (stereo not drawn)	1.4	2.0	60.1*	-4.9	-18.9
N=c1n(CCN2CCCCC2)c2ccccc2n1CC(O)c1ccc(Cl)c(Cl)c1 (stereo not drawn)	5.3	3.1	49.9*	3.3	-16.0
COc1cc(C2C(C#N)=C(N)Oc3n[nH]c(C)c32)ccc1OC(=O)c1ccccc1 (stereo not drawn)	-4.0	5.1	60.7*	5.9	-6.3
COc1ccc(S(=O)(=O)N2CCCOC2CNC(=O)C(=O)NCCCN2CCOCC2)cc1C (stereo not drawn)	-4.0	-3.3	1.7	1.2	1.0
c1ccc2c(N3CCCCCC3)nc(-c3ccncc3)nc2c1	-0.3	-1.6	16.1	0.7	-12.0
COc1ccc(NC(=O)CSc2ccc3nnc(-c4cccnc4)n3n2)c(OC)c1	-0.3	2.4	45.4*	-0.7	0.3
COC(=O)c1c(SCC(=O)Nc2ccc(C)c(C)c2)nc(=O)[nH]c1C	-2.9	-3.9	0.8	-1.9	9.7
Oc1oc(-c2ccco2)nc1C=Nc1ccccc1	4.7	18.2	8.8	-6.2	3.9
COc1cc(/C=C2/C(=O)N(c3ccc(C)c(C)c3)N=C2C)cc([N+](=O)[O-])c1O	3.7	10.2	23.2	7.9	-15.1
COc1ccc(OC)c(-c2cc(C(=O)NCc3ccc(Cl)cc3)no2)c1	1.2	-5.1	3.7	30.3*	20.7
CN1C(=O)/C(=C/c2cn(CC(=O)N3CCCCC3)c3ccccc23)c2ccccc21	0.1	-6.7	44.6*	-7.8	23.7
O=C(O)CCNc1ccc(NCCC(=O)O)c2c1C(=O)c1ccccc1C2=O	8.9	24.4	21.7	128.1*	158.3*
CCC(=O)c1ccc(N2CCN(C(=O)c3cccs3)CC2)c(F)c1	0.9	10.8	1.7	2.3	-15.7
Cc1[nH]c2ccccc2c1C(=O)COC(=O)c1nccnc1N	0.6	0.2	0.3	.	0.9
COc1ccc(/C=C/C(=O)NC(=S)Nc2ccc(S(=O)(=O)N=C(N)N)cc2)cc1OC	-50.2	-137.2	5.3	58.2*	39.7*
CC1CCN(Cc2cc(=O)oc3cc(O)c(Cl)cc23)CC1	5.6	6.6	11.1	4.9	14.8
COc1cc(NC(=O)CN2C(=O)COc3ccc(S(=O)(=O)N4CCOCC4)cc32)cc(OC)c1	-3.2	7.3	4.6	-9.6	-8.4
Brc1cccc(CNc2nc3ccccc3n2CCN2CCCCC2)c1	2.4	1.1	51.7*	-18.4	-2.2
Cc1cc(Br)cc(Cl)c1OC(=O)c1ccncc1	-1.6	2.2	13.3	-18.5	-4.0
SMILES	LYPLA1 inh	LYPLA2 inh	PREPL inh	EBNA-1 inhibitor	ZTA counter
O=c1oc(-c2ccco2)nc2sc3c(c12)CCCC3	0.1	18.4	72.4*	6.2	-5.2
O=C(c1ccc(Cn2c(=S)[nH]c3ccc(N4CCOCC4)cc3c2=O)cc1)N1CCN(c2ccc(F)cc2)CC1	0.6	19.5	63.3*	-2.5	-0.1
O=C(N/N=C/c1cc(Cl)ccc1O)c1ccc(Br)cc1	-14.1	-21.6	4.8	-11.3	0.3
O=C1OC(CO)CN1Cc1ccccc1 (stereo not drawn)	-0.4	-6.2	-0.7	-5.8	2.8
Nc1ccc(OCCCc2c(N)nc(N)nc2N)cc1	0.8	10.2	52.0*	-1.4	-5.9
Cc1ccc(C(=O)OC2OC(=O)C(Cl)=C2N2CCOCC2)cc1 (stereo not drawn)	1.1	17.3	43.3*	-8.5	-12.9
O=C(CSc1nnc(-c2ccc(OC(F)F)cc2)o1)NCc1cccs1	3.9	8.7	-9.9	146.9*	77.8*
COC(=O)c1ccc(COc2ccccc2/C=N/NC(=O)c2cccnc2)cc1	-2.5	35.6*	9.9	-9.4	4.3
O=C1c2cccc3cccc(c23)C(=O)N1CCN1CCN(CC(O)COc2ccccc2)CC1 (stereo not drawn)	3.0	30.8*	-15.6	3.2	-4.5
CCCc1cc(=O)oc2cc(OCC(=O)NCCc3ccc(S(N)(=O)=O)cc3)ccc12	5.7	13.0	2.9	-8.7	-4.8
Cc1ccc2c(c1)nnn2C1CCN(S(=O)(=O)c2ccc(C(=O)N(C)C)cc2)CC1	-7.4	14.9	-6.5	3.2	6.6
COc1ccccc1NC(=O)C1CCN(S(=O)(=O)c2cccc3nonc23)CC1	3.3	-1.6	8.3	3.4	-1.5
Cc1cc(NC(=O)CSc2ccc(-c3ccc4c(c3)OCO4)nn2)no1	3.1	-2.5	-11.7	3.9	-9.7
N=C1C(c2nc(-c3ccc(Cl)cc3)cs2)=C(O)CN1CCCN1CCOCC1	4.5	3.1	56.6*	12.6	1.7
Cc1ccccc1C(=O)Nc1ccnn1C1CCN(Cc2ccc(CO)o2)CC1	5.2	13.7	10.4	-5.8	-17.6
Cc1cc(C)cc(NC(=O)CCn2c(=O)c3cccn3c3ccccc32)c1	-4.4	-2.5	-11.9	3.8	6.1
COc1cc(OC)cc(C(=O)NCC2CCCN(C(=O)c3csc(C)n3)C2)c1 (stereo not drawn)	0.7	6.9	7.0	13.8	12.7
C#CCOCCOCCOCCNc1nc(N2CCN(C(=O)CCCCCCCCCCNC(=O)[C@H](CO)n3cc(CCCCCN)nn3)CC2)nc(N2CCN(C(=O)CCCCCCCCCCNC(=O)[C@H](CCCN=C(N)N)n3cc(C[C@@H](C)CC)nn3)CC2)n1	-7.0	-13.3	64.3*	12.8	105.3*
CN(C)c1ccc(/C=C/c2ccc3ccccc3n2)cc1	0.5	2.2	60.2*	-11.4	12.4
CN(C(=O)COC(=O)c1ccc2ccccc2n1)C1CCS(=O)(=O)C1 (stereo not drawn)	-3.4	2.6	6.8	+	+
O=C(CNC(=O)c1ccc(Cl)cc1Cl)OCC(=O)N1CCCC1=O	-0.4	2.4	11.3	5.0	2.1
Cc1c(C(=O)OCC(=O)Nc2ccc(S(N)(=O)=O)cc2)oc2c1ccc1ccccc12	-2.8	-12.1	-4.9	72.1*	33.4*
